For nine compounds, growth inhibition results are on record in PubChem BioAssay (NCI).

Compounds without any hit were thinned out: in the full panel of roughly 79,000, 15% have a hit. Unmarked numbers belong to inactive results. Active and inactive are the calls of the source. Rule as the data show it: active = growth inhibition above about 70%; inactive = the rest.

A short description of assay [1]: NCI Yeast Anticancer Drug Screen. Data for the rad50 strain (AID 155).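 Also: 0% = growth of vehicle-only cultures of the same strain.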 Conditions: S. cerevisiae rad50 strain growth inhibition, active compounds read high. The method in brief: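 Vehicle-treated cultures provide the reference for the growth inhibition reported for compound-exposed, repair-deficient yeast.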
Assay [2] in a line: NCI Yeast Anticancer Drug Screen. Data for the mec2-1 strain (AID 157). Particulars: S. cerevisiae mec2-1 strain, active compounds read high. The method in brief: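 Compounds were applied to mec2-1 yeast cells. Their growth was then compared with that of vehicle-treated cultures to give growth inhibition.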
Assay [3] in a line: NCI Yeast Anticancer Drug Screen. Data for the sgs1 mgt1 strain (AID 161).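 Also: 0% = growth of cultures given vehicle only.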 Particulars: S. cerevisiae sgs1 mgt1 strain, active compounds read high. In short, it runs like this: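 Growth of a repair-deficient yeast mutant was monitored after compound treatment and expressed as inhibition relative to vehicle-treated cultures.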
Assay [4] in a line: NCI Yeast Anticancer Drug Screen. Data for the cln2 rad14 strain (AID 165).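 Also: 0% = growth equal to vehicle treated cultures.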 Particulars: S. cerevisiae cln2 rad14 strain, active compounds read high. The method in brief:
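Strain: cln2 rad14 yeast, altered in cell cycle control and DNA damage repair. Read-out: growth inhibition vs vehicle.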

The nature of assay [5]: NCI Yeast Anticancer Drug Screen. Data for the bub3 strain (AID 167). Conditions: S. cerevisiae bub3 mutant strain, active compounds read high. The method in brief:
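Mutant yeast screening strain plus compound; vehicle-treated cultures serve as the 0% inhibition reference.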

Assay [6] is described as follows: NCI Yeast Anticancer Drug Screen. Data for the mlh1 rad18 strain (AID 175). Conditions: S. cerevisiae mlh1 rad18 strain growth inhibition, active compounds read high. The method in brief: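 A repair-deficient yeast strain is exposed to test compound, and growth is scored relative to vehicle-treated controls.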
Setting [7] is: at 5.0 µM (retest, dose inferred, filed as 0.5).
The mark [8] stands for this setting: at 50.0 µM (retest, dose inferred, filed as 5.0).

As to `CCOC(=O)C1=C(C)NC(C)=C(C(=O)OCC)C1c1c(-c2ccccc2)noc1C`, the growth inhibition was 23% in assay [1] (setting [7]); 84% (active) in assay [1] (setting [8]); 6.6% in assay [1] (at 50.0 µM); 7% in assay [2] (setting [7]); 62% in assay [2] (setting [8]); -2.3% in assay [2] (at 50.0 µM). Besides, the growth inhibition in assay [3] (setting [7]) was 18%; in assay [3] (setting [8]) it was 69%; in assay [3] (at 50.0 µM), 2.2%; in assay [4] (setting [7]), 0%; in assay [4] (setting [8]) it was 40%; in assay [4] (at 50.0 µM) it was -3.5%. Also, the growth inhibition in assay [5] (setting [7]) was 1%; in assay [5] (setting [8]), 70% (active); in assay [5] (at 50.0 µM), 0.85%; in assay [6] (setting [7]), 2%; in assay [6] (setting [8]) it was 61%; in assay [6] (at 50.0 µM), 11.9%.

`CCC(C)SSc1ccccc1C(=O)Nc1ccc(Cl)cc1` (configuration not stated): the growth inhibition is 3% in assay [1] (setting [7]); 52% in assay [1] (setting [8]); 79.5% (active) in assay [1] (at 50.0 µM); 14% in assay [2] (setting [7]); 93% (active) in assay [2] (setting [8]); 93.9% (active) in assay [2] (at 50.0 µM). The growth inhibition is -12% in assay [3] (setting [7]); 83% (active) in assay [3] (setting [8]); 91.7% (active) in assay [3] (at 50.0 µM); -5% in assay [4] (setting [7]); 85% (active) in assay [4] (setting [8]); 74.1% (active) in assay [4] (at 50.0 µM). Besides, the growth inhibition in assay [5] (setting [7]) was -2%; in assay [5] (setting [8]) it was 93% (active); in assay [5] (at 50.0 µM), 91.3% (active); in assay [6] (setting [7]), 7%; in assay [6] (setting [8]), 91% (active); in assay [6] (at 50.0 µM) it was 87.7% (active).

For `c1ccc2c(CCc3ccncc3)c[nH]c2c1`, the growth inhibition in assay [1] (setting [7]) was 2%; in assay [1] (setting [8]), 78% (active); in assay [1] (at 50.0 µM), 46.8%; in assay [2] (setting [7]) it was -4%; in assay [2] (setting [8]), 59%; in assay [2] (at 50.0 µM), 45.1%. The growth inhibition is 11% in assay [3] (setting [7]); 82% (active) in assay [3] (setting [8]); 50.1% in assay [3] (at 50.0 µM); -13% in assay [4] (setting [7]); 69% in assay [4] (setting [8]); 6.25% in assay [4] (at 50.0 µM). Moreover, the growth inhibition in assay [5] (setting [7]) is -10%; in assay [5] (setting [8]) it was 75% (active); in assay [5] (at 50.0 µM), 4.8%; in assay [6] (setting [7]), -13%; in assay [6] (setting [8]), 65%; in assay [6] (at 50.0 µM) it was 57.5%.

As for `O=C(O)CCCCCCCCC(=O)O.[Ag]`, the growth inhibition in assay [1] (setting [7]) was 99% (active); in assay [1] (setting [8]) it was 99% (active); in assay [1] (at 50.0 µM), 90.2% (active); in assay [2] (setting [7]), 99% (active); in assay [2] (setting [8]) it was 99% (active); in assay [2] (at 50.0 µM), 93% (active). In addition, the growth inhibition in assay [3] (setting [7]) was 100% (active); in assay [3] (setting [8]), 99% (active); in assay [3] (at 50.0 µM), 93.8% (active); in assay [4] (setting [7]) it was 70% (active); in assay [4] (setting [8]), 99% (active); in assay [4] (at 50.0 µM), 92.2% (active). In addition, the growth inhibition in assay [5] (setting [7]) was 99% (active); in assay [5] (setting [8]) it was 99% (active); in assay [5] (at 50.0 µM), 92.5% (active); in assay [6] (setting [7]), 99% (active); in assay [6] (setting [8]) it was 99% (active); in assay [6] (at 50.0 µM) it was 91.5% (active).

As to `O=C(NCCNCCNCCNC(=O)c1cc(-c2ccccc2)nc2ccccc12)c1cc(-c2ccccc2)nc2ccccc12`, the growth inhibition was -16% in assay [1] (setting [7]); 57% in assay [1] (setting [8]); 98.7% (active) in assay [1] (at 50.0 µM); -10% in assay [2] (setting [7]); 63% in assay [2] (setting [8]); 99.2% (active) in assay [2] (at 50.0 µM). For the same compound, the growth inhibition in assay [3] (setting [7]) was -7%; in assay [3] (setting [8]), 41%; in assay [3] (at 50.0 µM) it was 98.8% (active); in assay [4] (setting [7]), 18%; in assay [4] (setting [8]), 64%; in assay [4] (at 50.0 µM), 99% (active). In addition, the growth inhibition in assay [5] (setting [7]) was -25%; in assay [5] (setting [8]) it was 86% (active); in assay [5] (at 50.0 µM), 99.2% (active); in assay [6] (setting [7]), -4%; in assay [6] (setting [8]) it was 88% (active); in assay [6] (at 50.0 µM) it was 99% (active).

Take `CC(=O)OC1COC(N2C(=O)C(=O)c3cc(Br)ccc32)C(OC(C)=O)C1OC(C)=O` (configuration not stated): the growth inhibition in assay [1] (setting [7]) was -11%; in assay [1] (setting [8]), 20%; in assay [1] (at 50.0 µM) it was 50.7%; in assay [2] (setting [7]), 1%; in assay [2] (setting [8]), 7%; in assay [2] (at 50.0 µM) it was -12.3%. Also, the growth inhibition in assay [3] (setting [7]) is -16%; in assay [3] (setting [8]) it was 0%; in assay [3] (at 50.0 µM) it was 2.9%; in assay [4] (setting [7]), -37%; in assay [4] (setting [8]), -4%; in assay [4] (at 50.0 µM) it was 19.1%. Also, the growth inhibition in assay [5] (setting [7]) was -13%; in assay [5] (setting [8]) it was 23%; in assay [5] (at 50.0 µM), 25.4%; in assay [6] (setting [7]), -2%; in assay [6] (setting [8]) it was 14%; in assay [6] (at 50.0 µM), 12.9%.

As for `C=C(CC)C[C@@H]1C[C@]2(C(=O)OC)c3[nH]c4ccccc4c3CCN2C1=O`, the growth inhibition in assay [1] (setting [7]) is -1%; in assay [1] (setting [8]), 94% (active); in assay [1] (at 50.0 µM) it was 52.5%; in assay [2] (setting [7]), 0%; in assay [2] (setting [8]) it was 85% (active); in assay [2] (at 50.0 µM), 26.9%. Further, the growth inhibition was 8% in assay [3] (setting [7]); 98% (active) in assay [3] (setting [8]); 58.4% in assay [3] (at 50.0 µM); 15% in assay [4] (setting [7]); 77% (active) in assay [4] (setting [8]); 62.5% in assay [4] (at 50.0 µM). Also, the growth inhibition in assay [5] (setting [7]) is 2%; in assay [5] (setting [8]), 18%; in assay [5] (at 50.0 µM), 48.5%; in assay [6] (setting [7]), 0%; in assay [6] (setting [8]) it was 96% (active); in assay [6] (at 50.0 µM), 82.5% (active).

As to `O=C(N(c1ccc(Cl)cc1)c1ccc(Cl)cc1)C(Cl)(Cl)Cl`, the growth inhibition in assay [1] (setting [7]) was 20%; in assay [1] (setting [8]) it was 68%; in assay [1] (at 50.0 µM), -13.9%; in assay [2] (setting [7]), 23%; in assay [2] (setting [8]) it was 63%; in assay [2] (at 50.0 µM), 5.7%. For the same compound, the growth inhibition is 14% in assay [3] (setting [7]); 69% in assay [3] (setting [8]); 4.95% in assay [3] (at 50.0 µM); 14% in assay [4] (setting [7]); 65% in assay [4] (setting [8]); -7.95% in assay [4] (at 50.0 µM). In addition, the growth inhibition in assay [5] (setting [7]) was 33%; in assay [5] (setting [8]), 74% (active); in assay [5] (at 50.0 µM), -1.25%; in assay [6] (setting [7]) it was 38%; in assay [6] (setting [8]), 74% (active); in assay [6] (at 50.0 µM) it was 18.1%.

`O=C(Nc1nc2ccc([N+](=O)[O-])cc2s1)C(=O)C(C1OC(=O)c2ccccc21)[N+](=O)[O-]` (configuration not stated): the growth inhibition in assay [1] (setting [7]) is 8%; in assay [1] (setting [8]), 8%; in assay [1] (at 50.0 µM) it was 88.7% (active); in assay [2] (setting [7]) it was -7%; in assay [2] (setting [8]), -7%; in assay [2] (at 50.0 µM), 87% (active). The growth inhibition in assay [3] (setting [7]) was 9%; in assay [3] (setting [8]) it was 9%; in assay [3] (at 50.0 µM), 88.9% (active); in assay [4] (setting [7]), 13%; in assay [4] (setting [8]) it was 13%; in assay [4] (at 50.0 µM), 67.6%. Besides, the growth inhibition was 4% in assay [5] (setting [7]); 4% in assay [5] (setting [8]); 84% (active) in assay [5] (at 50.0 µM); 0% in assay [6] (setting [7]); 0% in assay [6] (setting [8]); 76% (active) in assay [6] (at 50.0 µM).
